Results on two molecules are retold here after PubChem BioAssay AID651588 (Broad Institute, 2012).

This assay in a line: TRPM1 promoter luciferase reporter signal decrease, dose response, MITF inhibitor project, cell-based, SK-MEL-5, dry powder, set 9 (AID 651588).

Measured potencies and affinities stand elsewhere. The source made the active and inactive calls.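 How the source made its calls: active means compounds lowering reporter light with a fitted half-maximal concentration no more than twice the top tested dose; inconclusive means flat response with inhibition between 30 and 70%, or poor fit; inactive means rising signal, flat response, or weak potency.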

Take `O=C1C=C(Nc2ccccc2)C(=O)c2ccccc21`: the call was inactive. As to `Cc1ccc(NC2=CC(=O)c3ccccc3C2=O)cc1`, the result was inactive.
